Laboratory results taken from PubChem BioAssay (NCI).
About 83,000 compounds went through this panel and 20% of them were active in at least one assay; those are over-represented in the sample as a whole.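 Testing used 96-well plates and a 48-hour single-concentration exposure. Example: -40 means 40% of the starting cells died.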 A number with no mark means an inactive call. The source made the active and inactive calls. Rule for the calls: active = growth percent below 10; inactive = the rest.

Tests used:
Assay in all cases: NCI-60 one-dose screen, 48 h (100 = growth as untreated, 0 = no growth, -100 = all killed)
Details in all cases: 10 µM unless noted
SK-MEL-2 melanoma = test system: SK-MEL-2 melanoma
EKVX NSCLC = test system: EKVX NSCLC
SN12C renal = test system: SN12C renal
UO-31 renal = test system: UO-31 renal
TK-10 renal = test system: TK-10 renal
ACHN renal = test system: ACHN renal
CAKI-1 renal = test system: CAKI-1 renal
CCRF-CEM leukemia = test system: CCRF-CEM leukemia
MOLT-4 leukemia = test system: MOLT-4 leukemia

Row | Compound | growth (SK-MEL-2 melanoma) | growth (EKVX NSCLC) | growth (SN12C renal) | growth (UO-31 renal) | growth (TK-10 renal) | growth (ACHN renal) | growth (CAKI-1 renal) | growth (CCRF-CEM leukemia) | growth (MOLT-4 leukemia)
1 | O=C(CC12CC3CC(CC(C3)C1)C2)NCCOCCOCCNC(=O)c1cc2c(o1)C(=O)c1ccccc1C2=O | -42% (active) | -66.4% (active) | -96.3% (active) | -60.1% (active) | -27.1% (active) | -74% (active) | -65.8% (active) | 12.6% | -4.92% (active)
2 | O=C(CCl)N1c2cccc3cccc(c23)N(C(=O)CCl)C1c1cn(-c2ccccc2)nc1-c1cccc([N+](=O)[O-])c1 | 111% | 102% | 93.5% | 66.9% | 104% | 76.7% | 92.5% | 8.63% (active) | 34.7%
3 | N=C(N)c1ccc(-c2ccc(-c3ccc(Cl)c(Cl)c3)o2)cc1 | 102% | 69.8% | -81% (active) | -69.1% (active) | 76% | -70.7% (active) | 53% | -24.9% (active) | -31% (active)
4 | Cl.Fc1c[c-]c(-c2ccccn2)c(F)c1.[Pt].c1ccc([PH+](C[PH+](c2ccccc2)c2ccccc2)c2ccccc2)cc1 | -74.6% (active) | -84.4% (active) | -70.3% (active) | -93.2% (active) | -81.4% (active) | -97.8% (active) | -91% (active) | – | -38.9% (active)
5 | N=C(N)c1ccc(-c2ccc(-c3ccc(Cl)c(Cl)c3)o2)nc1 | 108% | 97.3% | -72.8% (active) | -92% (active) | 116% | -86.9% (active) | 87.1% | 2.34% (active) | 9.85% (active)
6 | O=[N+]([O-])c1cccc(/C=C/c2ccccn2)c1 | 117% | 74.3% | 84.3% | 69.4% | 104% | 72.1% | 52.3% | 65.5% | 75.2%
7 | COc1ccc(/C=C(\C#N)n2nnc3ccccc32)cc1 | 38.5% | 24.1% | 18.9% | 33.2% | 44% | 23% | 25% | 18.8% | 18.7%
8 | Cc1cc(-c2ccc(N(C)C)cc2)c2sc(=O)[nH]c2n1 | 56% | 77.5% | 76.7% | 55.3% | 97.7% | 83.2% | 46.9% | 60% | 63.2%
